Experimental data published in publication PMC9911399, “Two distinct binding modes provide the RNA-binding protein RbFox with extraordinary sequence specificity”.
Where a chain is given by its changes, count along the chain named. The full ranking holds about 16,000 sequences; the median of “ka relative to ugcaugu” is about 0.0091, and the highest 2% start at about 0.032. This excerpt belongs to a sample that is enriched for the highest values.

T1: RBFOX1 RRM (Homo sapiens, UniProt Q9NWB1 109-208)
T1 sequence: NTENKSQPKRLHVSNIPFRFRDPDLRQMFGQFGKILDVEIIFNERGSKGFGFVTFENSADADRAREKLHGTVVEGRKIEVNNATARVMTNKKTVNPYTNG

B1: UCAGACC (DNA:RNA)
RNA: GGGAGACCGGAAUUCAGAUUGUCCUCAGACCUUAAAUCCCGUCGUAGCCACCA
DNA 1: CAATCTGAATTCCGGTCTCCC
DNA 2: TGGTGGCTACGACGGGATT
B2: UGAGCUA (DNA:RNA)
RNA: B1 RNA with C26G, A29C, C30U, C31A
DNA 1: CAATCTGAATTCCGGTCTCCC
DNA 2: TGGTGGCTACGACGGGATT
B3: UAGAGGG (DNA:RNA)
RNA: B1 RNA with C26A, A27G, G28A, A29G, C30G, C31G
DNA 1: CAATCTGAATTCCGGTCTCCC
DNA 2: TGGTGGCTACGACGGGATT
B4: AACACAA (DNA:RNA)
RNA: GGGAGACCGGAAUUCAGAUUGUCCAACACAAUUAAAUCCCGUCGUAGCCACCA
DNA 1: CAATCTGAATTCCGGTCTCCC
DNA 2: TGGTGGCTACGACGGGATT
B5: GAGAUCC (DNA:RNA)
RNA: B4 RNA with A25G, C27G, C29U, A30C, A31C
DNA 1: CAATCTGAATTCCGGTCTCCC
DNA 2: TGGTGGCTACGACGGGATT
B6: UCUGUUC (DNA:RNA)
RNA: B1 RNA with A27U, A29U, C30U
DNA 1: CAATCTGAATTCCGGTCTCCC
DNA 2: TGGTGGCTACGACGGGATT
B7: GAGGGGG (DNA:RNA)
RNA: B4 RNA with A25G, C27G, A28G, C29G, A30G, A31G
DNA 1: CAATCTGAATTCCGGTCTCCC
DNA 2: TGGTGGCTACGACGGGATT
B8: UCCUGGC (DNA:RNA)
RNA: B1 RNA with A27C, G28U, A29G, C30G
DNA 1: CAATCTGAATTCCGGTCTCCC
DNA 2: TGGTGGCTACGACGGGATT
B9: UGGCGUC (DNA:RNA)
RNA: B1 RNA with C26G, A27G, G28C, A29G, C30U
DNA 1: CAATCTGAATTCCGGTCTCCC
DNA 2: TGGTGGCTACGACGGGATT
B10: GCUGGUU (DNA:RNA)
RNA: B1 RNA with U25G, A27U, A29G, C30U, C31U
DNA 1: CAATCTGAATTCCGGTCTCCC
DNA 2: TGGTGGCTACGACGGGATT
B11: UGGCUUC (DNA:RNA)
RNA: B1 RNA with C26G, A27G, G28C, A29U, C30U
DNA 1: CAATCTGAATTCCGGTCTCCC
DNA 2: TGGTGGCTACGACGGGATT
B12: GGCUGGU (DNA:RNA)
RNA: B4 RNA with A25G, A26G, A28U, C29G, A30G, A31U
DNA 1: CAATCTGAATTCCGGTCTCCC
DNA 2: TGGTGGCTACGACGGGATT
B13: GUGCUGG (DNA:RNA)
RNA: GGGAGACCGGAAUUCAGAUUGUCCGUGCUGGUUAAAUCCCGUCGUAGCCACCA
DNA 1: CAATCTGAATTCCGGTCTCCC
DNA 2: TGGTGGCTACGACGGGATT
B14: UGGCUUG (DNA:RNA)
RNA: B13 RNA with G25U, U26G, G30U
DNA 1: CAATCTGAATTCCGGTCTCCC
DNA 2: TGGTGGCTACGACGGGATT
B15: UGGCGUA (DNA:RNA)
RNA: B13 RNA with G25U, U26G, U29G, G30U, G31A
DNA 1: CAATCTGAATTCCGGTCTCCC
DNA 2: TGGTGGCTACGACGGGATT
B16: CGGCUGG (DNA:RNA)
RNA: B13 RNA with G25C, U26G
DNA 1: CAATCTGAATTCCGGTCTCCC
DNA 2: TGGTGGCTACGACGGGATT
B17: UGGCUGG (DNA:RNA)
RNA: B13 RNA with G25U, U26G
DNA 1: CAATCTGAATTCCGGTCTCCC
DNA 2: TGGTGGCTACGACGGGATT
B18: UUGCUGG (DNA:RNA)
RNA: B13 RNA with G25U
DNA 1: CAATCTGAATTCCGGTCTCCC
DNA 2: TGGTGGCTACGACGGGATT
B19: UGGCGUG (DNA:RNA)
RNA: B13 RNA with G25U, U26G, U29G, G30U
DNA 1: CAATCTGAATTCCGGTCTCCC
DNA 2: TGGTGGCTACGACGGGATT
B20: GCUAGGA (DNA:RNA)
RNA: B4 RNA with A25G, A26C, C27U, C29G, A30G
DNA 1: CAATCTGAATTCCGGTCTCCC
DNA 2: TGGTGGCTACGACGGGATT

Target: T1, RBFOX1 RRM
Experiment: EMSA; HiTS-Eq, 1 nM pool, 10 min; buffer printed only for the single-RNA assays: 10 mM Tris pH 7.5, 150 mM NaCl, 3.4 mM EDTA, 0.001% NP-40, 30 C
Conditions: tags: His6 N-terminal (pET28a); label: 5' 32P
Procedure, shortened: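 Purified wild-type or mutant RbFox RRM at increasing concentrations was equilibrated with 1 nM of 5′-radiolabelled RNA carrying 7 randomized nucleotides for 10 min in 50 µL. Unbound RNA was separated by 8% native PAGE and sequenced. Relative association constants came from read-count changes of each RNA species compared with the control reaction, normalised to the cognate motif.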

First: B1
Second: B2
The binding signal of the first is lower: 0.00454 KA relative to UGCAUGU for the first, 0.015 KA relative to UGCAUGU for the second.

First: B3
Second: B4
The binding signal of the first is higher: 0.00669 KA relative to UGCAUGU for the first, 0.00155 KA relative to UGCAUGU for the second.

First: B5
Second: B6
The binding signal of the first is lower: 0.0136 KA relative to UGCAUGU for the first, 0.0184 KA relative to UGCAUGU for the second.

First: B7
Second: B8
The binding signal of the first is higher: 0.0168 KA relative to UGCAUGU for the first, 0.0109 KA relative to UGCAUGU for the second.

First: B9
Second: B10
The binding signal of the first is lower: 0.0251 KA relative to UGCAUGU for the first, 0.0289 KA relative to UGCAUGU for the second.

Compared with B11, B12 is higher in binding signal: 0.0201 KA relative to UGCAUGU for the first, 0.0324 KA relative to UGCAUGU for the second.

First: B13
Second: B14
The binding signal of the first is lower: 0.0295 KA relative to UGCAUGU for the first, 0.0526 KA relative to UGCAUGU for the second.

Compared with B15, B16 is higher in binding signal: 0.0143 KA relative to UGCAUGU for the first, 0.0236 KA relative to UGCAUGU for the second.

First: B17
Second: B18
The binding signal of the first is higher: 0.0415 KA relative to UGCAUGU for the first, 0.0302 KA relative to UGCAUGU for the second.

Compared with B19, B20 is lower in binding signal: 0.0332 KA relative to UGCAUGU for the first, 0.00693 KA relative to UGCAUGU for the second.
